Test results from PubChem BioAssay (Tox21).
Results filed as inconclusive are left out. Entries that show only a call come without a potency. Calls of active or inactive are those of the source. The call rests on the fitted dose curve; in most records, active means well fitted cell-killing curve with a large enough effect in the repeat runs (not every such curve was filed as active); inconclusive means weak or mixed curves, or effect the other way; inactive means no such curve, though single readings can be large or run the other way.
Potency means the concentration at half of the fitted maximal effect.

Assay: qHTS assay to identify small molecule antagonists of the farnesoid-X-receptor (FXR) signaling pathway - cell viability counter screen (AID 743221); further: nearly all actives have a fitted effect of over 50% in size
Details: FXR-bla HEK293T viability, CellTiter-Glo luminescence, 16 h; series mostly up to 62.6 µM
Source text: National Center for Advancing Translational Sciences [NCATS]
NIH Chemical Genomics Center [NCGC]
U.S. Environmental Protection Agency [EPA]
National Institutes of Environmental Health Sciences [NIEHS]
National Toxicology Program [NTP]
U.S. Food and Drug Administration [FDA]
The farnesoid-X-receptor (FXR), a nuclear hormone receptor, is highly expressed in liver, intestine, kidney and adrenal cortex. Natural ligands of FXR are the bile acids (Cholic acid, Chenodeoxy cholic acid etc). FXR is an important regulator of diverse metabolic pathways, including the bile acid homeostasis, lipid and glucose metabolisms. FXR regulates the expression of target genes by binding either as a monomer or as a heterodimer with the retinoid X receptor (RXR). Numerous studies have reported that FXR exerts protective function during cholestasis, diabetes, liver regeneration, and cancer. To identify compounds that inhibit FXR signaling, GeneBLAzer FXR-UAS-bla HEK 293T cell line (Invitrogen, Carlsbad, CA) containing a beta-lactamase reporter gene under the control of a UAS response element was used to screen the Tox21 10K compound library. The cytotoxicity of the Tox21 compound library against the FXR-bla cell line was tested in parallel by measuring the cell viability using CellTiter-Glo assay in the same wells.
Tox21 Assay Protocol Summary:
FXR-bla cells were dispensed at 5000 cells/5uL/well in 1536-well black wall/clear bottom plates using a Multidrop Combi (Thermo Fisher Scientific, Waltham, MA) dispenser. After the assay plates were incubated at 37 C and 5% CO2 for 5 h, 23 nL of compounds dissolved in DMSO, positive controls or DMSO only was transferred to the assay plate by a Pintool station (Kalypsys, San Diego, CA), followed by addition of 1 uL Chenodeoxycholic acid (50 uM, final concentration in the wells). The assay plates were incubated at 37C for 16 h. After 1 uL of LiveBLAzerTM B/G FRET substrate was added using a Bioraptr Flying Reagent Dispenser (FRD) workstation (Beckman Coulter, Indianapolis, IN), the plates were incubated at room temperature for 2 h, and fluorescence intensity was measured by an Envision plate reader (PerkinElmer, Shelton, CT). For cell viability readout that measures cytotoxicity, 4uL/well of CellTiter-Glo reagent was added into the assay plates using a Bioraptr FRD. After 30 min incubation at room temperature, the luminescence intensity in the plates was measured using a ViewLux plate reader (PerkinElmer).
In the case of `CCCCCCCC/C=C/CCCOC(C)=O`, the Potency was “inactive”.
In the case of `NC(=O)C(=O)N/N=C/c1ccc([N+](=O)[O-])o1`, the Potency was “inactive”.
In the case of `Clc1ccccc1CN1CCc2sccc2C1`, the Potency was “inactive”.
For `Cc1c(-c2ccc(O)cc2)n(Cc2ccc(OCCN3CCCCCC3)cc2)c2ccc(O)cc12`, the Potency was 29.8 µM (active).
In the case of `Cc1cn[nH]c1`, the Potency was “inactive”.
In the case of `O=C1NC2CCCCN2C12CCN(CCCN1c3ccccc3CCc3ccc(Cl)cc31)CC2` (stereo not given), the Potency was 29.8 µM (active).
For `O=C1c2c(O)ccc([N+](=O)[O-])c2C(=O)c2c([N+](=O)[O-])ccc(O)c21`, the Potency was 43.2 µM (active).
With `CN1[C@@H]2CC[C@@H]1CC(OC(=O)C(CO)c1ccccc1)C2` (stereo not given in full) the Potency was “inactive”.
In the case of `Cc1ccc(-n2[nH]c(C)c(N=Nc3cccc(-c4cccc(C(=O)O)c4)c3O)c2=O)cc1C`, the Potency was “inactive”.
With `CN1[C@@H]2CC[C@H]1CC(OC(=O)C(CO)c1ccccc1)C2` (stereo not given in full) the Potency was “inactive”.
With `NC(=O)c1ccccc1N` the Potency was “inactive”.
With `O=C1OC(OC(=O)c2cccnc2Nc2cccc(C(F)(F)F)c2)c2ccccc21` (stereo not given) the Potency was “inactive”.
For `CC(C)=C1CC[C@@H](C)CC1=O`, the Potency was “inactive”.
With `CC1(C)C(=O)N(Br)C(=O)N1Br` the Potency was “inactive”.
With `COC(=O)NCCC[Si](OC)(OC)OC` the Potency was “inactive”.
With `Cc1cc(Nc2ccc(O)cc2)ccc1N` the Potency was “inactive”.
In the case of `CC(C)(c1cc(Br)c(O)c(Br)c1)c1cc(Br)c(O)c(Br)c1`, the Potency was “inactive”.
In the case of `[O]=[Zr]`, the Potency was “inactive”.
In the case of `CC1CCCCN1CCCOC(=O)c1ccc(OC2CCCCC2)cc1` (stereo not given), the Potency was “inactive”.
In the case of `Oc1ccc(-c2ccccc2)c(Cl)c1`, the Potency was “inactive”.
In the case of `O=C1c2c(O)ccc(O)c2C(=O)c2c(NCCNCCO)ccc(NCCNCCO)c21`, the Potency was “inactive”.
In the case of `Cc1c(C(=O)O)cccc1[N+](=O)[O-]`, the Potency was “inactive”.
With `CCc1ccc(O)c(C(C)(C)C)c1` the Potency was “inactive”.
For `CC(C)(C)CC(C)(C)c1ccccc1O`, the Potency was 43.9 µM (active).
For `O=C(O)c1cccc(Cl)n1`, the Potency was “inactive”.
With `Brc1ccccc1-c1ccccc1` the Potency was “inactive”.
In the case of `Oc1c(Br)cc(Br)c2cccnc12`, the Potency was “inactive”.
In the case of `O=C(Nc1ccc(Cl)cc1)Nc1ccc(Cl)c(C(F)(F)F)c1`, the Potency was 16.8 µM (active).
In the case of `CCN1CCN(c2cc(-c3ccc(F)cc3)c3c(n2)CCCCCC3)CC1`, the Potency was “inactive”.
In the case of `Cc1ccc(N)cc1O`, the Potency was “inactive”.
For `CCO[Si](CCCSSSSCCC[Si](OCC)(OCC)OCC)(OCC)OCC`, the Potency was “inactive”.
With `CCCCCCOc1ccc(O)cc1` the Potency was “inactive”.
With `CN(Cc1cc(Br)cc(Br)c1N)C1CCCCC1` the Potency was “inactive”.
For `C=CC(=O)OCC(O)COc1ccccc1` (stereo not given), the Potency was “inactive”.
In the case of `C/C=C/C(=O)Oc1c(CCCCCC(C)C)cc([N+](=O)[O-])cc1[N+](=O)[O-]`, the Potency was 43.6 µM (active).
In the case of `CCCCC(CC)COC(=O)c1ccc(O)cc1` (stereo not given), the Potency was 48.8 µM (active).
With `CC(=O)Nc1ccc(O)cc1` the Potency was “inactive”.
With `O=C(O)CCCCCCC(=O)O` the Potency was “inactive”.
For `Cc1ccc2ccc3cccc4ccc1c2c34`, the Potency was “inactive”.
In the case of `Cc1c(C)n(Cc2ccccc2)c2ccc(C(=O)OCCN(C)C)cc12`, the Potency was “inactive”.
